FECH block = inhibitors of human ferrochelatase, primary screen, biochemical, purified FECH, Ni-mesoporphyrin absorbance; Ferrochelatase, mitochondrial (Homo sapiens), P22830; Ni-mesoporphyrin absorbance 550 nm; calls only at 10 µM (by protocol); actives 3.3% (n = 20,000); AID 1671448, 2021;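 active = enzyme reaction rate more than 3 SD below the solvent-only control wells on the same plate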;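 note: lower slope than DMSO wells means FECH inhibition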
Target sequence (P22830 whole entry, looked up): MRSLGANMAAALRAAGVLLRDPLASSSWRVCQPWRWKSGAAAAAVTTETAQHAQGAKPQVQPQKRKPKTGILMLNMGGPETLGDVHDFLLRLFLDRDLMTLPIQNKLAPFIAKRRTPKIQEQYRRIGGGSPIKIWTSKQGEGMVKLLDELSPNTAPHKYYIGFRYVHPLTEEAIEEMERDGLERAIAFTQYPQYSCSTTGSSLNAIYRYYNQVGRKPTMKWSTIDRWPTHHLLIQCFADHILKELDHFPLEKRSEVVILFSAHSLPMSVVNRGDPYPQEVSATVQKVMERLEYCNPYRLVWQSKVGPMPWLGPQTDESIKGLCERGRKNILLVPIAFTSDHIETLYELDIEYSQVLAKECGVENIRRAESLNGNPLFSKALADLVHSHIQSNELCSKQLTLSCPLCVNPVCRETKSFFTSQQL
Starred values were filed as active, the others as inactive; i = inactive; + = active, no number. The sample as a whole holds a higher share of hits than the screen did.

SMILES	FECH block
CC(CCNC(=O)C1CCN(c2ccc(-c3ccccc3)nn2)CC1)N1CCCC1 (centres undefined)	i
CCC(=O)Nc1nc2n(n1)C(c1ccc(Cl)cc1)C=C(c1ccc(Cl)cc1)N2 (centres undefined)	i
CCOC(=O)CCc1c(C)nc2nc(CNc3ccc(C)c(Cl)c3)[nH]n2c1=O	+
COc1ccc(C(=O)Nc2ccc(Nc3nc(C)cc(N4CCCC4)n3)cc2)c(OC)c1	i
Cc1ccccc1-c1cc(N2CCN(S(=O)(=O)c3ccc(F)cc3)CC2)ncn1	i
COc1ccccc1NCc1cc(=O)n2[nH]c(-c3ccccc3C)nc2n1	i
CCOC(=O)CNS(=O)(=O)c1cc(N2C(=O)CCS2(=O)=O)ccc1OC	i
Cc1ccc(NS(=O)(=O)c2ccc(N)c(S(N)(=O)=O)c2)c(C)c1	+
Cc1cc2ccccc2nc1N1CCN(Cc2cnn3cccnc23)CC1	i
CCn1c(C2CCCNC2)nn(Cc2nc(CCOC)no2)c1=O (centres undefined)	i
CCC(=O)Nc1ccccc1-c1nnc(SCC(=O)Nc2c(CC)cccc2CC)[nH]c1=O	i
CC(C)C(=O)Nc1nc2n(n1)C(c1ccccc1Cl)C=C(c1ccc(Cl)cc1)N2 (centres undefined)	i
COc1ccc(CN2CCCN(CC(=O)Nc3ccc(OC)cc3)S2(=O)=O)cc1	i
C=C(C)COc1cccc(C(=O)N(C)Cc2cnn(CC)c2C)c1	i
Cc1ccc(OCC(=O)Nc2cccc(OCc3cc(=O)n4cc(Cl)ccc4n3)c2)cc1C	i
O=C(c1cc2n(n1)CCNC2)N1CCCC(OCc2ccccn2)C1 (centres undefined)	i
Cc1cccc(-c2ncc(CNCc3ccccc3Cn3cccn3)cn2)c1	i
COc1ccc(OCCNS(=O)(=O)c2cc(N3C(=O)CCS3(=O)=O)ccc2C)cc1	i
CC1CCN(C(=O)c2[nH]cnc2C(=O)NCc2ccccc2)CC1	i
Cc1cccc(CN2CCCN(CC(=O)Nc3cc(Cl)ccc3C)S2(=O)=O)c1	+
CCOCCCNC(=O)C1c2c(n(C)c3ccccc23)SCC(=O)N1c1ccc(C(=O)OCC)cc1 (centres undefined)	i
Cc1ccc(C2=CC(c3ccc(Cl)cc3)n3nc(NC(=O)c4ccccc4)nc3N2)cc1 (centres undefined)	+
CN1CCC2(CCCN(C(=O)COc3ccc4c(c3)OCO4)CC2)CC1	i
Cc1cc(F)cc(-c2c(-c3ccccc3)ncn2CC2CCS(=O)(=O)C2)c1 (centres undefined)	i
Cc1ccc(S(=O)(=O)N2CCC(CC(=O)N3CCN(c4ccccc4)CC3)CC2)cc1	i
SMILES	FECH block
COc1ccc(Nc2nc(N(C)C)nc3c2cnn3-c2ccccc2)cc1	+
CCCN(CCC)c1ncc(NS(=O)(=O)c2cc(C)ccc2C)cc1C(=O)O	i
Cc1cc(NC(=O)COc2ccccc2F)n(-c2ncnc3c2cnn3-c2cccc(Cl)c2)n1	i
COc1ccc2c(c1)c(-n1cccc1)c1n2CC(C)(C(=O)NC2CCCCC2)N(C(C)C)C1=O (centres undefined)	i
CC1CCN(C(=O)C2CCC(Cn3c(=O)c4sccc4n(CC(N)=O)c3=O)CC2)CC1 (centres undefined)	i
Cc1ccc(C)c(CN2CC(=O)N(Cc3ccc(Cl)cc3)c3ccccc3S2(=O)=O)c1	+
COc1ccc(C(=O)Nc2cc(C)ccc2OCc2cc(=O)n3oc(C)cc3n2)cc1	i
CCOC(=O)c1c(NC(=O)c2cccs2)sc2c1CCN(C(C)C)C2	i
CCCOCCN1CCN(c2cc(OC)ncn2)CC1	i
Cc1ccc(-c2ccc3nc(CO)[nH]c3c2)c(-n2cccn2)c1	i
O=c1cc(CNc2ccccc2F)nc2nc(NCc3ccccc3)[nH]n12	i
COc1ccc(-c2ncc3c(=O)n(Cc4cccc(C)c4)c(=O)n(C)c3n2)cc1	i
CCn1c(=O)n(Cc2cccnc2)c(=O)c2cnc(-c3ccc(OC)cc3)nc21	i
COc1ccccc1CNc1ncnc2oc3c(c12)CCCC3	i
CCOC(=O)c1ccc(NC(=O)CN2CCN(Cc3ccc(F)cc3)S2(=O)=O)cc1	i
CCC(NC(=O)C1(Nc2ccc(C)cc2)CCCC1)c1cnn(C)c1 (centres undefined)	i
Cc1ccccc1-c1cc(N2CCN(S(=O)(=O)c3ccccc3C)CC2)ncn1	i
CCOC(=O)CCc1c(C)nc2nc(CNc3ccccc3OC)[nH]n2c1=O	i
Cc1ccc(Nc2nc(NCc3ccccc3Cl)nc3c2cnn3-c2ccccc2)cc1C	i
O=C(NCc1ccccn1)c1nc[nH]c1C(=O)NCc1cccc(C(F)(F)F)c1	+
CCc1cc(C(=O)NC2CC(=O)N(Cc3ccccc3Cl)C2)ccn1 (centres undefined)	i
NS(=O)(=O)c1ccc(NC(=O)CN2C(=O)c3ccccc3S2(=O)=O)cc1	i
COc1cccc(Nc2nc(NC3CCCCCC3)nc3c2cnn3-c2ccccc2)c1	i
Cc1ccc(N2C(=O)CCS2(=O)=O)cc1S(=O)(=O)N1CCC(C(N)=O)CC1	i
CCOc1ccc(Nc2nc(NCC3CCCO3)nc3c2cnn3-c2ccccc2)cc1 (centres undefined)	+
SMILES	FECH block
Cc1cc(C)cc(Oc2cc(Cl)ncn2)c1	i
Cc1ccc(N(Cc2nc3nc(C)cc(C)n3n2)S(=O)(=O)c2ccc(Cl)cc2)cc1	+
NS(=O)(=O)c1ccc(CCNC(=O)c2cc(-c3ccc(Cl)cc3)on2)cc1	i
Cn1c(=O)c(C(=O)NCc2ccc3c(c2)OCO3)nc2ccccc21	i
CCn1c(C2CCN(S(=O)(=O)c3ccc(C)c(C)c3)CC2)n[nH]c1=O	i
COc1cc(Nc2cc(-n3nc(C)cc3C)ncn2)cc(OC)c1	+
CNC(=O)c1ccc(Cn2c(=O)c3cc(OC)c(OC)cc3n(CC(=O)NCCC(C)C)c2=O)cc1	+
CC(C)NC(=O)[C@@H]1C[C@H](N)CN1Cc1cc2c(cc1Cl)OCO2	i
CCCc1c(C)nc2ncnn2c1Sc1ccc(NC(=O)c2cc(OC)cc(OC)c2)cc1	+
COc1ccc(Cn2c(CNC(=O)c3ccccc3F)nc3cccnc32)cc1	i
COc1cccc(NC(=O)C2CCCN2C(=O)c2ccc(-c3noc(C)n3)cc2)c1 (centres undefined)	i
COc1ccc(NC(=O)CN2CCN(Cc3cccc(C)c3)S2(=O)=O)cc1	+
O=C(NC1CCCCC1)c1nc(N2CCCC2)c2oc3ccccc3c2n1	i
COc1ccc(S(=O)(=O)NCCn2c(-c3ccc(F)cc3)nc3cccnc32)cc1Cl	i
CSCc1noc(CNC2CCN(CC(C)C)CC2)n1	i
Cn1c(CCC(=O)Nc2cnc3n2CCCC3)nc2cccnc21	i
CN1C(=O)c2ccccc2Sc2cc(-c3noc(CNC(=O)c4ccccc4)n3)ccc21	+
CCN(CC)c1ncc(NS(=O)(=O)c2ccc(OC)cc2)cc1C(=O)O	i
CN1C[C@H](Nc2nc(C(C)(C)C)nc3c2cnn3C)C[C@H]1CO	i
Cc1cc(NS(=O)(=O)c2cc(C(=O)N3CCCC3)cs2)no1	i
Cn1c(=O)c(C(=O)Nc2ccccc2Br)nc2ccccc21	i
CCC(=O)Nc1ccccc1-c1nnc(SCC(=O)Nc2ccccc2Cl)[nH]c1=O	i
Cc1ccc(NCc2cc(=O)n3[nH]c(NCc4ccccc4Cl)nc3n2)cc1	+
CCOC(=O)c1ccccc1NC(=O)CN1CCCN(Cc2cccc(C)c2)S1(=O)=O	i
O=C1NCCN2CCN(C(=O)CCSc3ccc4c(c3)OCCO4)CC12 (centres undefined)	i

Compound activity from PubChem.
